# Assay outcomes (PubChem)
# Most compounds without a hit are left out; they make up all but 8.9% or so of the library.
# MCF10A rereplic: DNA re-replication induction in MCF 10a cells; Potency, µM (top dose mostly 46.1 µM), usual class: activators; 2.9% of 350,000 active; MCF 10A DNA re-replication, Hoechst nuclear intensity, 48 h; note: nearly all actives have a fitted effect of over 50% in size
# KB-V1 cytotox: KB-V1 MDR subline cytotoxicity. KB-V1 MDR cells viability, CellTiter-Glo, 72 h. Potency, µM (titrated, usually from 46.1 µM), usual class: cytotoxic. 3.4% of 400,000 active. AID 1347076; note: nearly all actives have a fitted effect of over 60% in size
#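 Readout: CellTiter-Glo luminescence, 10 min after addition. Cells: KB-V1 MDR subline, 72 h at 37 degrees C with compound. Analysis: corrected, normalized data fitted to concentration-effect curves.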
# KB-3-1 cytotox: KB-3-1 parental cell cytotoxicity; KB-3-1 viability, CellTiter-Glo ATP luminescence, 72 h; Potency, µM (top dose mostly 46.1 µM), actives largely listed as cytotoxic; 1.4% of 400,000 active; AID 1347075; note: nearly all actives have a fitted effect of over 60% in size
#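 72 h, 37 °C compound treatment of KB-3-1 parental cells; CellTiter-Glo added, 10 min, luminescence read. Data corrected against DMSO-only plates and normalized before curve fitting.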
# D3 antag: blocks the human D3 dopamine receptor. P35462. D3R cells, DiscoveRx beta-arrestin luminescence, antagonist mode; hits give low values. max response, negative = inhibition, %. 2.5% of 360,000 active; in the data active = max response below about -50%; inconclusive = no clear call, values can overlap the other calls
# Target sequence (P35462 whole entry, looked up): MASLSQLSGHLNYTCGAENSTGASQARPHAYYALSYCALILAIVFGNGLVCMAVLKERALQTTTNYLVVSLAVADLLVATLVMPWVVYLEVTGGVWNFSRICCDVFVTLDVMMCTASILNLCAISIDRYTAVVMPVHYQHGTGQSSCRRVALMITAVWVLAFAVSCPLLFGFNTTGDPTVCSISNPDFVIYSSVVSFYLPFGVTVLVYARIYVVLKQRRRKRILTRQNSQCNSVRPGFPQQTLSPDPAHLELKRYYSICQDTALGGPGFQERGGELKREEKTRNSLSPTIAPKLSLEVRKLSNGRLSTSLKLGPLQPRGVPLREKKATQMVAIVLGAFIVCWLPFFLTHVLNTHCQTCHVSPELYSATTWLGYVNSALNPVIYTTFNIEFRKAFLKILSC
#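 Cells expressing the human receptor were seeded at 1500 cells/well, incubated overnight at 37 degrees C in 5% CO2, then exposed to library compounds with dopamine controls for 90 minutes at 37 degrees C before luminescent detection.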
# SW480 rerep: DNA re-replication induction in SW480 cells; SW480 DNA re-replication, Hoechst DNA content imaging, 48 h; Potency, µM (highest dose often 46.1 µM), most hits filed as activators; 1.8% of 340,000 active; AID 624297; note: nearly all actives have a fitted effect of over 55% in size
#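 First, 250 cells per well were seeded. Next, compound or vehicle (23 nL) was pinned in, plates sat 48 hr at 37 C. Finally Hoechst was added for 40 min before fluorescence scanning.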
# D3 ag: activates the human D3 dopamine receptor | P35462 | D3R DiscoveRx beta-arrestin cells, luminescence, 90 min | max activation, % | 0.58% of 410,000 active; in the data active = max activation above about 30%
#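 Agonist-mode cell screen: cells plated at 1500/well and incubated overnight at 37 °C, then exposed to library compounds for 90 min at 37 °C. Detection reagent was added for 30–60 min at room temperature, and luminescence was read.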
# Hits are given with their value; . = inactive; ? = inconclusive; / = no result given; + = active, no number; ! = not confirmed by another sample; [ ] = dose if it differs, or a comment. Unless noted, calls come from the whole dose curve; as a rule, active = well fitted curve in the direction sought with a large enough effect; inconclusive = small, poorly fitted or top-dose-only effect, or another doubt; inactive = no such curve, though single readings can be large; an effect the other way counts as inactive or inconclusive.
SMILES,MCF10A rereplic,KB-V1 cytotox,KB-3-1 cytotox,D3 antag,SW480 rerep,D3 ag
CN1CCCC[C@@H]1CCN1c2ccccc2Sc2ccc(S(C)=O)cc21 (some centres not stated),.,/,/,/,.,/
O=C1NC(=S)N/C1=C\c1ccc(N2CCOCC2)cc1,?,.,.,.,18µM,.
CC1=CC(=O)C(Sc2ccc(C)cc2)=CC1=O,/,.,?,-92,/,.
COc1cc(C(=O)Nc2ccncc2)cc(OC)c1OC,.,.,.,.,.,.
Cc1cc2ncn(/N=C/c3ccc([N+](=O)[O-])o3)c2cc1C,21µM,?,.,.,21µM,.
COc1cccc(C(=O)c2cn(CC(=O)Nc3cccc(Cl)c3C)c3nc(C)ccc3c2=O)c1,/,.,.,/,/,.
CCOC(=O)c1c(NC(=O)C2=C(C)NC(=S)NC2c2ccc(F)cc2F)sc(C)c1C (configuration not stated),?,?,?,.,?,.
Cc1cc(=O)n2nc(N3CCC(C(=O)NCCCOC(C)C)CC3)sc2n1,/,?,.,/,/,.
COc1ccccc1C=CC(=O)C=Cc1ccccc1OC,3.3µM,?,?,?,8.2µM,.
N=c1c(S(=O)(=O)c2ccc(Cl)cc2)cc2c(=O)n3ccccc3nc2n1Cc1ccco1,?,.,?,.,5.17µM,.
CC(C)Cn1c(=S)[nH]c2cc(C(=O)NCc3ccccc3F)ccc2c1=O,14.6µM,?,.,.,.,.
CC1(C)C2CC=C(/C=N/NC(=S)Nc3cccnc3)C1C2 (configuration not stated),.,.,.,.,.,.
CCCCC(=O)NC(c1ccccc1OC)c1ccc2cccnc2c1O (configuration not stated),.,?,6.5µM,.,0.73µM,.
O=C(Nc1ccc(N2CCN(CCOc3ccc(Cl)cc3)CC2)c(C(=O)O)c1)c1ccc(F)cc1,/,.,.,/,/,.
Oc1ccc(Cl)cc1-c1cc(-c2cccc(Br)c2)n[nH]1,?,20.6µM,?,.,.,.
Cc1nc2ccc(S(=O)(=O)NCC(=O)NC(C)c3ccccc3)cc2s1 (configuration not stated),0.65µM,.,.,.,.,.
CC(C)(C)OC(=O)[C@H](Cc1ccccc1)NC(=O)c1nc[nH]c1C(=O)N[C@@H](Cc1ccccc1)C(=O)OC(C)(C)C,.,?,16µM,.,.,.
COc1ccc(CN2CCc3ccc(NC(=O)CCc4ccccc4OC)cc3C2)c(O)c1,.,.,?,.,.,.
c1cc2c3c(cccc3c1)C(N1CCOCC1)=N2,?,?,.,.,?,.
O=C(O)C(=O)/C(=C\c1cccc2ccccc12)c1ccc2ccccc2n1,15.8µM,?,?,.,?,.
CCN(CC)C(=O)c1ccc(C(=O)c2ccccc2)cc1,.,.,.,.,.,.
COc1cc(CN2CCc3ccc(NC(=O)CCc4ccccc4OC)cc3C2)ccc1O,.,.,.,-61.8,?,.
CCSc1nnc(NC(=O)C(C)(C(F)(F)F)C(F)(F)F)s1,.,.,?,.,.,.
O=C1c2ccccc2C(=O)c2c1ccc1c(=O)n(C3CCCCC3)[nH]c21,?,10µM,?,?,?,.
CC(C)(C)OC(=O)N1CCC(C(=O)N[C@@H](Cc2ccccc2)C(=O)O)(c2ccccc2)CC1,?,.,.,.,0.46µM!,.
SMILES,MCF10A rereplic,KB-V1 cytotox,KB-3-1 cytotox,D3 antag,SW480 rerep,D3 ag
CC1CCC(NS(=O)(=O)c2ccc(Cl)s2)CC1 (configuration not stated),?,.,.,.,.,.
COc1ccc(C(=O)Nc2ccc3oc(-c4cccnc4)nc3c2)cc1OC,.,?,.,.,.,.
O=C(/C=C/c1ccc2c(c1)OCCCO2)c1ccccc1O,?,?,.,.,.,.
C=C(C)COc1ccc(-c2[nH]ncc2Oc2ccccc2OCC)c(O)c1,16µM,.,?,?,?,.
O=C(Cn1c(-c2cccs2)cc2ccccc21)NCCCN1CCN(c2ccc(F)cc2)CC1,/,.,.,/,/,.
CS(=O)(=O)N(CC(=O)N1CCCCCC1)c1ccc(Br)cc1,.,15µM,.,.,.,.
O=C(/C=C/c1cccs1)NC(=S)NNC(=O)c1ccccc1O,?,.,2.6µM,.,?,.
Cc1ccc(-n2ncc(C(=O)NCc3ccccn3)c2C2CCN(C(=O)OC(C)(C)C)CC2)cc1C,/,.,.,/,/,.
CC(Oc1ccccc1F)C(=O)NCC1(N2CCOCC2)CCCCC1 (configuration not stated),/,/,/,/,/,.
O=C(COc1ccc(F)cc1Br)Nc1ccccc1N1CCOCC1,.,8.2µM,.,.,.,.
CC1=NN(C(=O)COc2ccccc2C)C(O)(c2ccc(Cl)cc2)C1 (configuration not stated),.,13µM,.,.,.,.
CCCC(=O)Nc1ccc(NC(=O)CCc2ccccc2)cn1,.,.,.,-56,?,.
CCOc1cc(CNCCO)cc(Br)c1OCc1ccccc1Cl,?,23.1µM,?,.,.[9.22 µM],.
O=C(CCC1N=C2c3ccccc3N=C(SCc3ccccc3F)N2C1=O)NC1CCCCC1 (configuration not stated),/,?,.,/,/,.
C[N@+]12CCCC[C@@H]1CCC(=C(c1cccs1)c1cccs1)C2,/,/,/,/,/,.
O=C(CN1CCSc2ccccc21)NCc1ccccc1F,/,.,.,/,/,.
COC(=O)[C@]12CCCCC=C1N(CCC1=CCCCC1)C(=O)[C@H](CC(=O)N1CCN(C(=O)C3CC3)CC1)C2,/,.,.,.,/,.
COc1cc(OC)cc(-n2nnnc2SCC(=O)NC2CCCC2)c1,.,.,.,-71,.[9.22 µM],.
O=c1[nH]c(CN2CCN(C/C=C/c3ccccc3)CC2)nc2cc(Cl)ccc12,?,.,.,-53,?,.
Cc1ccccc1CN1CCc2c(OCC(=O)N3CCCc4ccccc43)cccc2C1=O,?,?,20.6µM,.,.,.
COCC(C)n1c(C)cc(C(=O)COC(=O)c2n[nH]c3ccccc23)c1C (configuration not stated),.,.,.,.,.,.
Cc1ccc(OCC(=O)Nn2c(C)nc3ccccc3c2=O)c(C(C)C)c1,.,18µM,.,.,.,.
CCN(c1ccccc1)S(=O)(=O)c1nnc(NC(=O)c2ccccc2)s1,/,/,/,/,/,.
O/N=C/c1cc(Br)ccc1OCc1ccc(F)cc1,.,.,.,.,.[9.22 µM],.
N#CC1=C(N)Oc2c(oc(CO)cc2=O)C1c1ccsc1 (configuration not stated),.,.,.,.,.,.
Cc1cc(C(=O)Nc2ccccc2N2CCOCC2)ccc1[N+](=O)[O-],.,?,.,.,.,.
O=C1C=C(Nc2ccccc2O)c2ccccc2C1=O,?,21µM,18µM,.,6.5µM,.
